For some assays here: Results with a measured potency or affinity are listed apart.
How the values were obtained:
Design in all cases: scale not given: direction of the effect not stated beside the values
[1] = biological target: Protein translocase subunit SecA (Escherichia coli (strain K12)) (UniProt P10408); assay: Assay to Identify E. coli SecA ATPase Inhibitors; type: functional; details: 30 µM
[2] = biological target: T1, Ubiquitin-activating enzyme e1, putative (Leishmania donovani (strain BPK282A1)) (UniProt E9BSI1); assay: Leishmania donovani Ubiquitin Activating Enzyme (LdE1); type: functional; details: 30 µM
T1 sequence (whole entry): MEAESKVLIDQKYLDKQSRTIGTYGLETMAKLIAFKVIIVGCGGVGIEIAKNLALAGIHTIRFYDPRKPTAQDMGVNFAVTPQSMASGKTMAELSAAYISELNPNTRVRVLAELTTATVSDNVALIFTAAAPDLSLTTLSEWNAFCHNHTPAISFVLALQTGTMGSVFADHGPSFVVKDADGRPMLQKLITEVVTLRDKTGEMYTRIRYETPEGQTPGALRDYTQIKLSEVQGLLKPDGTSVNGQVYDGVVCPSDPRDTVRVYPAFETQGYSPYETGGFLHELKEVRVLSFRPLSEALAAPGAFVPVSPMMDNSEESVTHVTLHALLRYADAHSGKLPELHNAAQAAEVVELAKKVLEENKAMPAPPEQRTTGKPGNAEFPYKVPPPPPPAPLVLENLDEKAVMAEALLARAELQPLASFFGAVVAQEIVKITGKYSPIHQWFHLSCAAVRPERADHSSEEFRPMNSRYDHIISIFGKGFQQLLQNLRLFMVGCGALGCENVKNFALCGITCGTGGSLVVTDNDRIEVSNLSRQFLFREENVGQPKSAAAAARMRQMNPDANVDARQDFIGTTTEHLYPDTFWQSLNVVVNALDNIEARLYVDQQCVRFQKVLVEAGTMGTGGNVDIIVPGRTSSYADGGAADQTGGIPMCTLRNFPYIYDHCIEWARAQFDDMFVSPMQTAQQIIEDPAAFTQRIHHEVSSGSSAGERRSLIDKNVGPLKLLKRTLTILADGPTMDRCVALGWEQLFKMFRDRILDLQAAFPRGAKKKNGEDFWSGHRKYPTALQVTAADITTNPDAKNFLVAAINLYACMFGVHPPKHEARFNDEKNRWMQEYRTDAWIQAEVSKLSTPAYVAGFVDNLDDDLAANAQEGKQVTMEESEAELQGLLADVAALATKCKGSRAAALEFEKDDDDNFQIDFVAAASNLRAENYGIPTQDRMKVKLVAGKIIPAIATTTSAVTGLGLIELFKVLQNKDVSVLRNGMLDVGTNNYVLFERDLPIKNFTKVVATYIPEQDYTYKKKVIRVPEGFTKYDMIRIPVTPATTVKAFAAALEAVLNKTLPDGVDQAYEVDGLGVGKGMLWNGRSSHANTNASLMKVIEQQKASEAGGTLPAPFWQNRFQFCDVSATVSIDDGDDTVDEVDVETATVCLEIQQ

[3] = biological target: Sialic acid-binding Ig-like lectin 9 (Homo sapiens) (UniProt Q9Y336); assay: Hs-Siglec9 ALPHAscreen SOP 20170721; details: 10 µM
Chain of Sialic acid-binding Ig-like lectin 9 (Homo sapiens) (Q9Y336 whole entry): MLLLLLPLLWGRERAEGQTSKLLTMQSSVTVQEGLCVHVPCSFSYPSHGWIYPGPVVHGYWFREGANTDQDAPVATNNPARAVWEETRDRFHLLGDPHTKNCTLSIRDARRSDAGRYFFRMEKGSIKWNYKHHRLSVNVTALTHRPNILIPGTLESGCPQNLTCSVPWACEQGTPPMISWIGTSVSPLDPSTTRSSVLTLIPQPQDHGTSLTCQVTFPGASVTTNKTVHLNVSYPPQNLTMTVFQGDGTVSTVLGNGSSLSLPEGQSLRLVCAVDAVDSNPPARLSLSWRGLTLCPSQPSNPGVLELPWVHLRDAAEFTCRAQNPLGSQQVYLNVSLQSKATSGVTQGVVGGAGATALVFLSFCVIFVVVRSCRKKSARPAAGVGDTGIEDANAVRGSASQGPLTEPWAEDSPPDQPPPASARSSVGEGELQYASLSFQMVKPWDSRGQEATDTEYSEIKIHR

[4] = tested on: Trypanosoma cruzi; assay: Trypanosoma cruzi phosphomannomutase and mannose-1-phosphate guanylyltransferase assay; type: functional; details: 10 µM
[5] = biological target: T2, Arginase-2, mitochondrial (Homo sapiens) (UniProt P78540); assay: in vitro enzyme assay to detect the production of urea directly proportional to the activity of Arginase II; type: functional; details: 33.3 µM; further: in the data most compounds retested in dose-response had high values
T2 sequence (whole entry): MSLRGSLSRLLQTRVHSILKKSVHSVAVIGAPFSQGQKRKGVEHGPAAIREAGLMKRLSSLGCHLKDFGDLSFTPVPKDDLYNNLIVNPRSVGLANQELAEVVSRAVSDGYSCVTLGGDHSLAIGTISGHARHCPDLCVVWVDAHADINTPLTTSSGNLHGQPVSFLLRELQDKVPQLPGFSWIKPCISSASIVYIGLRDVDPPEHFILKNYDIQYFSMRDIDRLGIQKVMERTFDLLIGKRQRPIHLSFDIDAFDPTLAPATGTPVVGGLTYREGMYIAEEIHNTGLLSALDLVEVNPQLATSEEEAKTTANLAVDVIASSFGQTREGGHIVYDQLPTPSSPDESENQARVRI

[6] = biological target: T3, Proteasome subunit beta (Trypanosoma cruzi) (UniProt O96673); assay: Trypanosoma cruzi proteasome chymotrypsin-like activity (TcProtChymo) assay.; further: in the data most compounds retested in dose-response had high values; type: functional; details: 9.37 µM
T3 sequence (whole entry): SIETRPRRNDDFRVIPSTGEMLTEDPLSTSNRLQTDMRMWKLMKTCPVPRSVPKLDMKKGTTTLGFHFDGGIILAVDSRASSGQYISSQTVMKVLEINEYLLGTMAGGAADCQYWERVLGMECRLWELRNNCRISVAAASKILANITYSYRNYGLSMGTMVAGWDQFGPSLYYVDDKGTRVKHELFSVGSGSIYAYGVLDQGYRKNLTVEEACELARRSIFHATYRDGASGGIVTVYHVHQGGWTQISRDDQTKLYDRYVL

[7] = organism: Homo sapiens; assay: To identify inhibition of the IFN signalling (Jak-Stat) pathway via expression of an eGFP reporter gene under the control of an IFN-stimulated response element (ISRE) containing MxA promoter.; type: functional; details: 30 µM
[8] = biological target: T4, Tyrosyl-tRNA synthetase, putative (Trypanosoma cruzi (strain CL Brener)) (UniProt Q4DSP6); assay: Trypanosoma cruzi tyrosyl tRNA synthetase (TcYRS) _High Tyrosine SOP; type: functional; details: 30 µM; further: in the data most compounds retested in dose-response had high values
T4 sequence (whole entry): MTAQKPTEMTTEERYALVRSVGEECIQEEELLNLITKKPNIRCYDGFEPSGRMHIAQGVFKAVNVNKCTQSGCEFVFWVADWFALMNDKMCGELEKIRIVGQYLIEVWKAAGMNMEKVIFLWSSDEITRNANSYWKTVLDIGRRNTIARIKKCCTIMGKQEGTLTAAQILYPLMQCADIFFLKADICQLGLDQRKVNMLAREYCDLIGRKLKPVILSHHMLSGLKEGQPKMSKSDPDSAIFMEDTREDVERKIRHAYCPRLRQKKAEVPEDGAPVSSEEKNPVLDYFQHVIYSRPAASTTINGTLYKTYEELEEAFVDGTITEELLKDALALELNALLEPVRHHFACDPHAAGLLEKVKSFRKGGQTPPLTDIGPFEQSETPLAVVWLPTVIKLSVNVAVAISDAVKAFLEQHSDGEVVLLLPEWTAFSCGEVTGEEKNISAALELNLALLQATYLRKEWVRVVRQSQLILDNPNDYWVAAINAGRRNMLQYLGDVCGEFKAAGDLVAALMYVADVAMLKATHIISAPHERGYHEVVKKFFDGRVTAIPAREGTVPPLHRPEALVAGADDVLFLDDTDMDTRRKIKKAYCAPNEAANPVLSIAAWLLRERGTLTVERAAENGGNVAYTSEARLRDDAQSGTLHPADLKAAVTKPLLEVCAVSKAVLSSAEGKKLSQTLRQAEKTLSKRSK

[9] = biological target: T4, Tyrosyl-tRNA synthetase, putative (Trypanosoma cruzi (strain CL Brener)); assay: Trypanosoma cruzi tyrosyl tRNA synthetase (TcYRS) SOP; type: functional; details: 30 µM
[10] = biological target: Chromo domain-containing protein 1 (Saccharomyces cerevisiae (strain ATCC 204508 / S288c) (Baker's yeast)) (UniProt P32657); assay: ScCHD-1 Enzyme Inhibition Assay; type: functional; details: 30 µM; further: in the data most compounds retested in dose-response had high values
Chain of Chromo domain-containing protein 1 (Saccharomyces cerevisiae (strain ATCC 204508 / S288c) (Baker's yeast)) (P32657 whole entry, the tested form may be a part): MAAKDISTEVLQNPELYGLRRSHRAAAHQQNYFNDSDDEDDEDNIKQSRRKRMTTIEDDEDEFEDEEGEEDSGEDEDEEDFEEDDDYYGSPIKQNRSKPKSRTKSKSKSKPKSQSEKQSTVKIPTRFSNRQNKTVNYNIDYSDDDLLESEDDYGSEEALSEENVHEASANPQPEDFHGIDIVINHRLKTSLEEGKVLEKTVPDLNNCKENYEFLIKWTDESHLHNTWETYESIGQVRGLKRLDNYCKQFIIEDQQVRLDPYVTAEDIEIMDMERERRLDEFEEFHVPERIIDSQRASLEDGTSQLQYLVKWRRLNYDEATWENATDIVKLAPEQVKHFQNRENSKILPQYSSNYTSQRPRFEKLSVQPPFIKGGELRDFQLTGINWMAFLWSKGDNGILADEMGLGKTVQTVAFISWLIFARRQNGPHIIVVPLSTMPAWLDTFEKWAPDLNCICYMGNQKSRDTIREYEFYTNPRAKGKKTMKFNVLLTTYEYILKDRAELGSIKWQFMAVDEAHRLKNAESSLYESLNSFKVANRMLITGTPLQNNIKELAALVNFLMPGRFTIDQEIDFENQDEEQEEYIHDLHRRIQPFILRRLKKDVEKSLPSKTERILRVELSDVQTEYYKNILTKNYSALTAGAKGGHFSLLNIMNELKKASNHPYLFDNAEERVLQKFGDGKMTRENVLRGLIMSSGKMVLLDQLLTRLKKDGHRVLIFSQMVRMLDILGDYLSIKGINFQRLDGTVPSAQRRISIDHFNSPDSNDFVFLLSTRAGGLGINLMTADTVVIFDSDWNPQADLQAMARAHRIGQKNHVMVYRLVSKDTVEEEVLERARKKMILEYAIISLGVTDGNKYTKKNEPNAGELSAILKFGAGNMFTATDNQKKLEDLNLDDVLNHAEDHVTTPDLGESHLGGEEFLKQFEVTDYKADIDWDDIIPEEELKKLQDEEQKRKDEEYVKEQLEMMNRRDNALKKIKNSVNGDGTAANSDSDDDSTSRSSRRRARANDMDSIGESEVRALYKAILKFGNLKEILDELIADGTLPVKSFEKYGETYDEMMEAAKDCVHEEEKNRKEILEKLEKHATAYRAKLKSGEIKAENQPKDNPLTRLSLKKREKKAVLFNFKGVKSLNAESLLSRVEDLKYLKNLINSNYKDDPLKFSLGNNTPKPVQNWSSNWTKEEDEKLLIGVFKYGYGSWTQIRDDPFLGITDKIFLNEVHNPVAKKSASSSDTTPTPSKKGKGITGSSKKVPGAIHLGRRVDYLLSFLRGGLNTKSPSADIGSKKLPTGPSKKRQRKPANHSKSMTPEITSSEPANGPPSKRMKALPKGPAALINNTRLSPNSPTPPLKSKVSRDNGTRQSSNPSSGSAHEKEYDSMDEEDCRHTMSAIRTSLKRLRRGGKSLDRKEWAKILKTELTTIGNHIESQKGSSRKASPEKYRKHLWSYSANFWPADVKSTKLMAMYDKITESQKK

[11] = biological target: AMP-activated protein kinase, AMPK (Homo sapiens) (UniProt P54646+O43741+P54619+Q9UGJ0+Q9Y478+Q13131+Q9UGI9); assay: AMP-dependent Kinase enzyme assay. An in vitro enzyme assay that detects ADP turnover that is directly proportional to AMPK activity. This uses naive AMPK that is activated during the assay with MK-8722; type: functional; details: 30 µM

Chain of Protein translocase subunit SecA (Escherichia coli (strain K12)) (P10408 whole entry): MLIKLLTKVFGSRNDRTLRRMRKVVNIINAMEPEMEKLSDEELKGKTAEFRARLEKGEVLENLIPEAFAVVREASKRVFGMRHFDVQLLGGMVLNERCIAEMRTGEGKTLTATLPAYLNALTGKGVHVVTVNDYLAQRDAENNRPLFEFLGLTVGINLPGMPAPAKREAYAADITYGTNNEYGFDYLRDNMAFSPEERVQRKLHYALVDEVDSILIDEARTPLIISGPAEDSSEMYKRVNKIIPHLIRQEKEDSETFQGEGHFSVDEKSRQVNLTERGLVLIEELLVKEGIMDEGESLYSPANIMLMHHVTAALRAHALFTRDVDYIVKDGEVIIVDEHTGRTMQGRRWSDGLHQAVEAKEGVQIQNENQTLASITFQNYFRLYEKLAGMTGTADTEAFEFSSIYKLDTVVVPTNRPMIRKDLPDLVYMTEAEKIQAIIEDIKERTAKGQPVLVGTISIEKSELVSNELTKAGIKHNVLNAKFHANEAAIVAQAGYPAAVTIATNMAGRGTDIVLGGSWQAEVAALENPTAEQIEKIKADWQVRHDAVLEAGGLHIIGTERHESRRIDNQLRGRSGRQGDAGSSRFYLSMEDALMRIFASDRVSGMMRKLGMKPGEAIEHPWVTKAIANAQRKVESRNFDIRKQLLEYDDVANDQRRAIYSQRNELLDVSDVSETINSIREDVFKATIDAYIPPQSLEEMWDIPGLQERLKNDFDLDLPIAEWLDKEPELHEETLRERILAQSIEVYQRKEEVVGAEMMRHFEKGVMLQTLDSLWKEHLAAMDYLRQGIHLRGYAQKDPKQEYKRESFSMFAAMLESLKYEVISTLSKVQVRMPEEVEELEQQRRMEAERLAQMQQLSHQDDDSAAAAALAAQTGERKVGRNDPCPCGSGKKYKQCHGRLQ

SMILES | Percent Effect [1] [%] | Percent Effect [2] [%] | Percent Effect [3] [%] | Percent Effect [4] [%] | Percent Effect [5] [%] | Percent Effect [6] [%] | Percent Effect [7] [%] | Percent Effect [8] [%] | Percent Effect [9] [%] | Percent Effect [10] [%] | Percent Effect [11] [%]
Cc1cccc(-c2noc(CN3CCCC3Cn3cccn3)n2)c1 (centres undefined) | -4.47 | -13.3 | 4.15 | 2.81 | -0.887 | 9.07 | 35.3 | 1.58 | 2.56 | -6.03 | 
Cc1cc(C(=O)NC2CCc3nc(C)cn3C2)[nH]n1 (centres undefined) | -3.96 | 2.67 | 4.26 | -0.803 | 1.77 | 5.68 | 3.16 | 3.68 | 5.13 | -7.74 | 
CCc1ccsc1C(=O)N1CCN(C(=O)CC(F)(F)F)CC1 | 2.23 | 18.2 | 11.7 | 1.68 | 1.02 | 10.5 | -19.1 | 6.86 | 23.5 | -4.02 | 
Cn1ccc(CN2CCC(NC(=O)NC3CCCCC3)CC2)cc1=O | -2.35 | 10.3 | 10.4 | -2.16 | 6.15 | -1.28 | 27.9 | 4.31 | 10.8 | -1.97 | 
CC(Cn1cccn1)NC(=O)Cc1cccs1 (centres undefined) | -0.712 | 16 | 1.17 | 3.41 | 3.99 | 6.36 | 28.8 | 0.526 | 7.69 | -16 | 
CNc1ccc(CC2CCCN(C(=O)c3cncnc3C)C2)nn1 (centres undefined) | 3.9 | 12 | -5.1 | -6.31 | 8.41 | 13 | 4.65 | 1.06 | 10 | -22.6 | 
CC(C)c1noc(CCC(=O)NCC2CCS(=O)(=O)C2)n1 (centres undefined) | -2.91 | 21.3 | 0.895 | 2.81 | -0.444 | 12.3 | 1.69 | 1.58 | 17.9 | -12.2 | 
Cc1noc(C2CCN(C(=O)c3ccc(NC4CC4)nc3)CC2)n1 | -3.73 | 20.5 | -12.9 | 4.6 | 1.64 | 11.3 | 11.4 | 2.39 | 20.5 | -6.59 | 
CC1CN(Cc2cccc(CN)c2)CCO1 (centres undefined) |  |  |  |  |  |  |  |  |  |  | -4.57
Cn1ccc(C(=O)NCc2cccc(NC(=O)C3CCC3)c2)cc1=O | -3.75 | 26 | 5.5 | 4.48 | -1.84 | 12.3 | 12 | 2.94 | 21.2 | -9.82 | 
c1cc(-c2noc(CN3CCn4c(nnc4C4CC4)C3)n2)co1 | -1.2 | 12.8 | 1.91 | 4.04 | 6.15 | 2.13 | 16.4 | 7.18 | 10.8 | 2.97 | 
COCCN1CCCN(C(=O)NC(C)Cn2ccnc2)CC1 (centres undefined) | 0.718 | 13 | 12.5 | 0.56 | -4.71 | -0.702 | 8.17 | 0 | 18.8 | -5.5 | 
CC(C)c1nc(C2CCCN2CCNS(C)(=O)=O)no1 (centres undefined) |  |  |  |  |  |  |  |  |  |  | 9.75
Cc1n[nH]c(C)c1C1COCCN1C(=O)c1ccccc1 (centres undefined) | 0.213 | -2.56 | 15 | -3.47 | 8.61 | 3.67 | 20.7 | -1.44 | -1.21 | -0.727 | 
Cc1ccccc1CCC(=O)N1CCc2ncnc(NCCO)c2CC1 |  |  |  |  |  |  |  |  |  |  | 0.622
Cc1cccc(CN2C(=O)CCC23CCN(c2ncc(F)cn2)CC3)n1 | -5.56 | 16.9 | -3.32 | -1.13 | 5.02 | 0.258 | -16 | 11.6 | 15 | -8.12 | 
Cc1nn(C)c(C)c1-c1ccc(=O)n(C(C)C(=O)NC2CCCCC2)n1 (centres undefined) |  |  |  |  |  |  |  |  |  |  | 12.6
Cc1ccc(-c2nc(CCNC(=O)NC3CCN(C)CC3)co2)cc1 | -4.38 | 8 | -2.04 | 1.81 | -4.88 | 12.3 | 9.37 | 3.68 | 5.13 | -12.9 | 
Cc1cccc(CN2C[C@@H]3COC[C@]3(CNC(=O)N3CCCC3)C2)n1 | -4.34 | -1.3 | 12.9 | -3.02 | -4.86 | 4.68 | 1.04 | 3.68 | 5.13 | 1.29 | 
CN1CCN(CCO)C(=O)C12CCN(Cc1ccsc1)CC2 | -2.2 | 9.09 | -2.51 | -1.88 | 1.83 | 13.5 | -2.12 | 3.87 | 12.5 | -7.99 | 
Cc1nc(O)c2nnn(C[C@H]3CCCN3C(=O)C(C)(C)C)c2n1 | -2.69 | 12 | 5.82 | -2.37 | -1.33 | 7.88 | 12.7 | 5.29 | 10 | -20.8 | 
CN(C)C(=O)N1C[C@H]2CCC[C@@]2(COc2ccccn2)C1 | -6.8 | 6.49 | -3.98 | -4.58 | -6.07 | 10.9 | 6.85 | -0.526 | 5.13 | -2.37 | 
COC(=O)CC(c1ccccc1)c1oc(C)cc(=O)c1O (centres undefined) | -10.4 | 0 | 4.84 | -5.33 | -1.75 | 1.71 | 6.47 | 1.6 | 0 | -1.53 | 
COc1ccc(CN2CCC3(CC(Nc4ccncn4)C3)C2)c(OC)c1 (centres undefined) | -3.35 | 9.33 | 5.58 | -2.76 | -3.54 | 8.21 | 5.35 | 5.29 | 7.5 | -20.7 | 
CC(=O)NC1CCCN(C(=O)NCc2cccnc2-n2cccn2)C1 (centres undefined) | -4.23 | 10.7 | -0.777 | -6.22 | 6.21 | 11.4 | 14.4 | 5.79 | 7.69 | -8.06 | 
Cc1nn(-c2ccccc2)c(C)c1CNC1CCc2ncnn2C1 (centres undefined) | -0.655 | 10.3 | 7.05 | 4.79 | 8.2 | 7.93 | -12.2 | 7.18 | 22.9 | -3.12 | 

— ChEMBL document CHEMBL3988442, “University of Dundee, Small-Polar-MMV Screening Library” (2021)
